Screening data deposited in PubChem by National Center for Advancing Translational Sciences (NCATS).
GRP78 ERSR act: inducers of ER stress response in human glioma cells; Potency, µM, for the others: at the top dose activation, hits mostly activators; 420,000 compounds, 0.02% hits; AID 602332; U87-MG GRP78 promoter luciferase reporter, 16 h; note: series mostly up to about 76 µM; % of control where 0% means no effect; nearly all actives have a fitted effect of over 35% in size
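Stably transfected U87-MG human glioma cells carrying a GRP78-based luminescent sensor were seeded at 1000 cells/well, pin-dosed with compounds and incubated 16 h. Luciferase reagent was then added, and end-point luminescence was read after 10 min at room temperature.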
MBNL1 CUG block: blocks human MBNL1 binding to CUG repeat RNA; TR-FRET MBNL1-His/biotin-(CUG)12 binding, 665/545 ratio; Potency, µM (doses to about 57.5 µM), inactives show at the top dose activity change, negative = inhibition, usual class: inhibitors; 280,000 compounds, 0.036% hits; active = well fitted inhibition curve with a large enough effect in the signal ratio, with a control signal flat, not every such curve was filed as active; inconclusive = small, poorly fitted or top-dose-only effect, or effect the other way, or a change in a side signal; inactive = no such curve, though single readings can be large or run the other way; the % refers to the signal ratio; note: % is set by controls: 0 for no effect and ±100 for the full control effect
Target sequence (Q9NR56 whole entry, looked up): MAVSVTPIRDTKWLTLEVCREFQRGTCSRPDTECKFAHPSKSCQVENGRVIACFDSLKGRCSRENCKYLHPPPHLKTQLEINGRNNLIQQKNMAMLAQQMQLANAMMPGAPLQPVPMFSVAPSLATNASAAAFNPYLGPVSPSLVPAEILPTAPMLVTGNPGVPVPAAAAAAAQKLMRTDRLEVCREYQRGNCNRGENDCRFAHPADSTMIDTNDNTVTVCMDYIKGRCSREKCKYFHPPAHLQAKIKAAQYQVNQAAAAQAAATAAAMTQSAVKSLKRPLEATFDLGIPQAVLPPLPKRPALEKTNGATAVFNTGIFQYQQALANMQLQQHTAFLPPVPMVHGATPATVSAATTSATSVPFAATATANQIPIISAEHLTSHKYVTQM
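TR-FRET readout: Ex 340 nm, 665/545 nm emission ratio, normalized to buffer-only (basal) and MBNL1-(CUG)12 controls. Complex of MBNL1-His with Biotin-(CUG)12, compounds 92 nM–58 uM, incubated 60 min at room temperature.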
FUS yeast rescue: rescues growth of FUS-expressing yeast | S. cerevisiae FUS-expressing, growth rescue, OD600, 24 h | Potency, µM (titrated, usually from 76.6 µM), hits mostly activators | 390,000 compounds, 0.24% hits;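 note: plate controls were DMSO vehicle for no effect and reference control for full effect; nearly all actives have a fitted effect of over 55% in size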
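Steps: raffinose overnight preculture; dilution to OD 0.005 in 2% galactose minimal medium; compound addition (concentration series); 24hr at 30C, 99% humidity; absorbance read at 600 nm.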
Abeta rescue: compounds reversing amyloid beta toxicity in yeast | yeast expressing A-beta42, growth rescue, OD600, 48 h; response scale: 0% DMSO, 100% iron-clioquinol control | Potency, µM (top dose mostly 46.1 µM), actives largely listed as activators | 410,000 compounds, 0.063% hits; note: nearly all actives have a fitted effect of over 55% in size
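Growth rescue measured by 600 nm absorbance after 48 h yeast culture at 30 C with compound. Values normalized between DMSO and an equimolar ferric chloride plus clioquinol control.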
aSyn rescue: alpha-synuclein toxicity inhibition in yeast. Yeast expressing alpha-synuclein, growth rescue, BacTiter-Glo, 24 h. Potency, µM (doses to about 46.1 µM), inactives show at the top dose growth rescue (activation), usual class: activators. 370,000 compounds, 0.14% hits. AID 652106; note: % of control where 0% means no effect; nearly all actives have a fitted effect of over 65% in size
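Screening used galactose-induced yeast with toxic alpha-synuclein levels, exposed to compound for 24 hr at 30 deg C. Cell growth, read with BacTiter-Glo luminescence, gave the measured signal.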
TDP-43 yeast inh: rescues yeast growth from TDP-43 toxicity; AID 652104; Potency, µM (titrated, usually from 46.1 µM), inactives show at the highest dose growth rescue (activation), hits mostly activators; 410,000 compounds, 1.8% hits; TDP-43 expressing yeast growth rescue, BacTiter-Glo, 24 h; note: % of control where 0% means no effect; nearly all actives have a fitted effect of over 50% in size
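In this qHTS, compounds that restore growth of yeast expressing TDP-43 appear as activators. Cells (OD600=0.02, galactose medium, raffinose-pregrown) are incubated with compound 24 hr at 30 deg C and growth is quantified by BacTiter-Glo.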
An asterisk follows results filed as active; [ ] = remark or other dose. An excerpt weighted towards active compounds, which were near 2% of everything screened. Unless noted, calls come from the whole dose curve; as a rule, active = well fitted curve in the direction sought with a large enough effect; inconclusive = small, poorly fitted or top-dose-only effect, or another doubt; inactive = no such curve, though single readings can be large; an effect the other way counts as inactive or inconclusive. Potency is the fitted concentration of half-maximal effect.

O=C(NCc1ccccc1)c1ccccc1 was read as GRP78 ERSR act 1%, FUS yeast rescue inactive, Abeta rescue inactive, aSyn rescue 1% and TDP-43 yeast inh 19%.
For N#Cc1cc(N)ccc1Sc1ccccc1 the results were GRP78 ERSR act 0%, MBNL1 CUG block -9%, FUS yeast rescue inactive, Abeta rescue inactive, aSyn rescue 13% and TDP-43 yeast inh 11µM*.
For Cc1nc(N2CCC(C)CC2)c2c(C)c(C(=O)Nc3ccc4c(c3)OCCO4)sc2n1 the results were GRP78 ERSR act -7%, MBNL1 CUG block 9%, FUS yeast rescue inactive, Abeta rescue inactive, aSyn rescue 3% and TDP-43 yeast inh 7.1µM*.
`Cc1csc(C(C)N(C)C(=O)c2cnn(-c3nccc(-c4cc(C)sc4C)n3)c2C)n1` (configuration not stated) gave GRP78 ERSR act 0%.
COc1ccc2c(c1)CO[C@H]([C@H](O)CO)[C@H]2/C=C/c1ccccc1 was read as FUS yeast rescue inactive.
For S=C1NC(c2ccccc2)=NCN1c1ccccc1 the results were GRP78 ERSR act 0%, MBNL1 CUG block -8%, FUS yeast rescue inactive, Abeta rescue inactive, aSyn rescue 0% and TDP-43 yeast inh 13µM*.
`COc1cc(=O)n2c(c1C(=O)N(C)Cc1nonc1C)CCN(Cc1cc(C)c(C)cc1C)CC2` gave GRP78 ERSR act -3%.
For CCOc1cc(C(=O)N2CCC(CC3CC(c4ccccc4)=NO3)(C(=O)NCc3ccc(OC)cc3)CC2)cc(OCC)c1OCC (configuration not stated) the results were GRP78 ERSR act 0%, FUS yeast rescue 18µM*, Abeta rescue inactive, aSyn rescue 0% and TDP-43 yeast inh 2%.
For C#Cc1ccc(NC(=O)C2(C)CCN2C(=O)C/C=C/c2ccccc2)cc1 (configuration not stated) the results were GRP78 ERSR act -3%, FUS yeast rescue inactive, Abeta rescue inactive, aSyn rescue 20% and TDP-43 yeast inh 25µM*.
For COC(=O)C1CN(Cc2ccc(F)cc2)CCS(=O)(=O)N1Cc1cn(Cc2ccc(F)cc2)nn1 (configuration not stated) the results were FUS yeast rescue inactive.
`CC(C)CNC(=O)c1cccc2c(-c3cccnc3)coc12` gave GRP78 ERSR act 4%, FUS yeast rescue inactive, Abeta rescue inactive, aSyn rescue 0% and TDP-43 yeast inh 21%.
Screening CCOC(=O)[C@H](CCc1ccccc1)NC(C)C(=O)N1CC2(CC1C(=O)O)SCCS2 (some centres not stated) returned GRP78 ERSR act -4%.
For CC(=O)c1ccc(-c2cc(F)cc3c2OC(CNC(=O)C(C)N2CCOCC2)C3)s1 (configuration not stated) the results were GRP78 ERSR act -1%.
COC(=O)[C@]12C[C@H](CC(=O)NCCCCc3ccccc3)C(=O)N(Cc3ccc(Cl)cc3Cl)C1=C[C@H](COCc1ccccc1)O[C@@H]2C was read as FUS yeast rescue inactive.
`O=C(Nc1ccc(Cl)c(Cl)c1)C1CCCN(c2nnc(-n3cccc3)s2)C1` (configuration not stated) gave FUS yeast rescue inactive.
For Cc1ccc(-c2cc(-c3ccccc3)c(C#N)c(N)n2)o1 the results were GRP78 ERSR act -4%, MBNL1 CUG block inconclusive, FUS yeast rescue inconclusive, Abeta rescue inactive, aSyn rescue -65% and TDP-43 yeast inh 22µM*.
For COc1ccccc1CCc1nc2ccccc2n1C1CCN(C(=O)c2cn3ccsc3n2)CC1 the results were GRP78 ERSR act 0%.
`O=C(C1CCC(=O)N(C2CCCCCC2)C1)N1CCN(c2ccccc2Cl)CC1` (configuration not stated) gave GRP78 ERSR act -5%, MBNL1 CUG block 2%, FUS yeast rescue inconclusive, aSyn rescue 10% and TDP-43 yeast inh 35µM*.
Screening CCCCOC(=O)n1c(=O)oc2ccccc21 returned GRP78 ERSR act -2%, MBNL1 CUG block -1%, FUS yeast rescue inactive, Abeta rescue inactive[9.22 µM], aSyn rescue -4% and TDP-43 yeast inh 5%.
For NC(=S)NN=C1CCCCCCCCCC1 the results were GRP78 ERSR act -3%, Abeta rescue inactive, aSyn rescue 14% and TDP-43 yeast inh 14µM*.
`Cc1cc(C)c2c(CCl)cc(=O)oc2c1` gave GRP78 ERSR act -2%, MBNL1 CUG block -11%, FUS yeast rescue inactive, Abeta rescue inactive, aSyn rescue 0% and TDP-43 yeast inh 7.1µM*.
`CC(=NNC(=S)N1CC2CCC(CC2)C1)c1ccccn1` gave GRP78 ERSR act -3%, FUS yeast rescue inactive, Abeta rescue inactive, aSyn rescue 22% and TDP-43 yeast inh 22µM*.
Screening CCOc1cc(C(c2c(C)[nH][nH]c2=O)c2c(C)[nH][nH]c2=O)ccc1OC(=O)c1cccc([N+](=O)[O-])c1 returned GRP78 ERSR act -2%, MBNL1 CUG block inconclusive, FUS yeast rescue 35µM*, Abeta rescue inactive, aSyn rescue 0% and TDP-43 yeast inh -19%.
For COc1ccc(-c2noc(CSc3nc4ccccc4[nH]3)n2)cc1 the results were GRP78 ERSR act -1%, FUS yeast rescue inactive, Abeta rescue inactive and TDP-43 yeast inh 11µM*.
Screening NC(=O)[C@H](Cc1cc2ccccc2s1)NC(=O)[C@@H]1CC2(CC(c3cccc(NC(=O)[C@@H]4CCC(=O)N4)c3)=NO2)CN1C(=O)c1ccccc1 (some centres not stated) returned GRP78 ERSR act 1%, MBNL1 CUG block -10%, FUS yeast rescue 35µM*, Abeta rescue inactive, aSyn rescue 3% and TDP-43 yeast inh -7%.
Screening Cn1cc(/C=N/NC(N)=S)c2ccccc21 returned GRP78 ERSR act 0%, MBNL1 CUG block inconclusive, FUS yeast rescue inactive, Abeta rescue inactive, aSyn rescue 8% and TDP-43 yeast inh -7%[1.82 µM].
`Cc1nc(-c2ccc(F)cc2)sc1CCNC(=O)c1cccs1` gave GRP78 ERSR act -1%, FUS yeast rescue inactive, Abeta rescue inactive and TDP-43 yeast inh 8.9µM*.
Screening O=c1cc2c(nn1Cc1ccccc1)-c1ccccc1CC2 returned GRP78 ERSR act 1%, MBNL1 CUG block 13%, FUS yeast rescue inactive, Abeta rescue inactive, aSyn rescue 6% and TDP-43 yeast inh 19%.
